In PubChem BioAssay (NCI):
The panel holds about 79,000 compounds, 15% with a hit somewhere; the sample as a whole holds those more often. The source made the active and inactive calls. Rule as the data show it: active = growth inhibition above about 70%; inactive = the rest.

What was measured:
[1] = NCI Yeast Anticancer Drug Screen. Data for the rad50 strain (AID 155);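 also: 0% = growth of vehicle-only cultures of the same strain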; conditions: S. cerevisiae rad50 strain growth inhibition; at 50.0 µM; hits give high values
Method in brief: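 Yeast carrying a defined DNA repair defect were exposed to test compounds, and growth was compared with vehicle-treated controls to give percent inhibition.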

[2] = NCI Yeast Anticancer Drug Screen. Data for the mec2-1 strain (AID 157); conditions: S. cerevisiae mec2-1 strain, at 50.0 µM, hits give high values
Method in brief: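 Cells of the genetically defined mec2-1 yeast strain are incubated with test compound. Inhibition of growth is calculated against vehicle-treated controls.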

[3] = NCI Yeast Anticancer Drug Screen. Data for the sgs1 mgt1 strain (AID 161);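 also: 0% = growth of cultures given vehicle only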; conditions: S. cerevisiae sgs1 mgt1 strain, at 50.0 µM, hits give high values
Method in brief: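 Test agents were incubated with a DNA-repair-mutant yeast strain. Growth was then read and compared against vehicle-treated controls.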

[4] = NCI Yeast Anticancer Drug Screen. Data for the cln2 rad14 strain (AID 165);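 also: 0% = growth equal to vehicle treated cultures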; conditions: S. cerevisiae cln2 rad14 strain, at 50.0 µM, hits give high values
Method in brief: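 The screen exposed genetically defined yeast (cln2 rad14) to test compounds and scored growth inhibition relative to vehicle-treated controls.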

[5] = NCI Yeast Anticancer Drug Screen. Data for the bub3 strain (AID 167); conditions: S. cerevisiae bub3 mutant strain, at 50.0 µM, hits give high values
Method in brief: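 Compounds were applied to a genetically altered yeast strain carrying a cell-cycle control defect. Growth inhibition was scored against vehicle-treated controls.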

[6] = NCI Yeast Anticancer Drug Screen. Data for the mlh1 rad18 strain (AID 175); conditions: S. cerevisiae mlh1 rad18 strain growth inhibition; at 50.0 µM; hits give high values
Method in brief: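 Compound-treated yeast growth, normalised to vehicle controls. Strain bears defined DNA repair mutations.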

Measured: growth inhibition

Cc1ccc(-c2nc3ccccc3c(=O)o2)cc1
inactive: [1] 11.4% | [2] -9.05% | [3] -6.05% | [4] -8.6% | [5] 4.75% | [6] 14.3%

CC(=O)O[C@H]1C(=O)[C@]2(C)[C@@H](OC(=O)OCCC(O)CO)C[C@H]3OC[C@@]3(OC(C)=O)[C@H]2[C@H](OC(=O)c2ccccc2)[C@]2(O)C[C@H](OC(=O)[C@H](O)[C@@H](NC(=O)c3ccccc3)c3ccccc3)C(C)=C1C2(C)C (stereo partly specified)
inactive: [1] 1.65% | [2] -7.2% | [3] 2.25% | [4] 3.95% | [5] -19.2% | [6] -0.35%

Cc1ccc(CNC(=S)Nc2ccc(F)cc2)c(C)c1
inactive: [1] -7.6% | [2] 30.1% | [3] 30.4% | [4] -24.7% | [5] 46.1% | [6] 27.4%

COc1cc(N=Nc2ccc(S(=O)(=O)O)cc2)ccc1N=Nc1ccc2c(S(=O)(=O)O)cccc2c1O
inactive: [1] 15% | [2] -8.05% | [3] 14.3% | [4] 11.4% | [5] 5.8% | [6] 2.15%

CC1OC(n2ccc(=O)[nH]c2=O)C=C(OC(=O)c2ccccc2)C1=O (stereo unspecified)
inactive: [1] 12.2% | [2] -12.2% | [3] -11.4% | [4] -7% | [5] -9.55% | [6] 3.4%

N#C/C(=C\c1cccs1)C(=O)c1ccco1
inactive: [1] 10.2% | [2] 4.65% | [3] 24.1% | [4] 25.2% | [5] 17.2% | [6] -5.85%

O=C1NC(Cc2c[nH]c3ccccc23)C(=O)N2CCCC12 (stereo unspecified)
inactive: [1] -4.85% | [2] 1% | [3] -7% | [4] -6.5% | [5] -6.3% | [6] 8.85%

CCCCCCCCCCC(=O)OCC
inactive: [1] -30.2% | [2] 0.65% | [3] -21.4% | [4] -1.85% | [5] 1.2% | [6] -32.8%

COc1ccc(-c2cc(N3CCN(c4ccccc4)CC3)c(C#N)c(=O)o2)cc1
inactive: [1] 25.1% | [2] 3.3% | [3] 18.5% | [4] 15.8% | [5] -2.1% | [6] 12.1%

CC(=O)c1cccc(C)n1
inactive: [1] 29.8% | [2] -6.05% | [3] 22.1% | [4] 18.2% | [5] 10.9% | [6] 36.7%

O=C1c2ccccc2N2Oc3ccccc3C12c1ccccc1 (stereo unspecified)
inactive: [1] -3.45% | [2] -13.2% | [3] -16% | [4] 0.55% | [5] -21.2% | [6] 18.8%

O=C(COc1ccc(Cl)cc1Cl)Nc1ccc(N=Nc2ccccc2)cc1
inactive: [1] -0.5% | [2] 7.55% | [3] -1.95% | [4] -3.65% | [5] -2.8% | [6] 19.9%

CSc1nc(NN)c([N+](=O)[O-])c(SC)n1
inactive: [1] -7.55% | [2] -0.7% | [3] 1.2% | [4] -2.65% | [5] -14.5% | [6] 15.6%

O=C(COC(=O)c1ccccc1Br)c1ccc(-c2ccccc2)cc1
inactive: [1] 33.6% | [2] 20.8% | [3] 31.6% | [4] 31.4% | [5] 0.7% | [6] 23.2%

Cc1nn(C(=O)c2ccc(Cl)cc2)c2c1C(c1ccco1)SC(N)=N2 (stereo unspecified)
inactive: [1] -28.6% | [2] -17.5% | [3] -8.8% | [4] -17.9% | [5] -18.1% | [6] -14.8%

CCOC(=O)C(NC(=O)CC(C)C)(N1CCN(c2cc3c(cc2F)c(=O)c(C(=O)O)cn3C2CC2)CC1)C(F)(F)F (stereo unspecified)
inactive: [1] -5.8% | [2] -26.3% | [3] -0.2% | [4] 12.5% | [5] -24.9% | [6] -17.9%

CCCCCC1CCC(O)CC1 (stereo unspecified)
inactive: [1] 16.1% | [2] 6.55% | [3] 21.1% | [4] -61.4% | [5] 4.2% | [6] -7.55%

CCOC(=O)NC(=O)c1cn(CCN2CCN(C(=O)CCCCCCCCCCNc3ncnc4nc[nH]c34)CC2)c(=O)[nH]c1=O
inactive: [1] -18.5% | [2] -6.75% | [3] -12.8% | [4] -25.6% | [5] 0.05% | [6] -14.2%

O=C(CC(=O)Nc1ccccc1)NNC(Sc1ccccc1)c1cc(N=Nc2ccc(Br)cc2)ccc1O (stereo unspecified)
inactive: [1] 4.6% | [2] 14.1% | [3] 11.2% | [4] -10% | [5] -2.9% | [6] -4.7%

CC(C)(C)NCC(CN1CCOCC1)C(=O)c1ccccc1 (stereo unspecified)
active: [2] 70.1% | [5] 74.2% | [6] 90.2%
inactive: [1] 48.5% | [3] 57% | [4] 52.6%

CNCCC(=O)c1ccccc1
inactive: [1] -20.9% | [2] -14.3% | [3] -14.4% | [4] -64.8% | [5] -17.6% | [6] 2.25%

Cn1c(=O)c2c(nc(Cl)n2C)n(C)c1=O
inactive: [1] 42.5% | [2] 14.5% | [3] -16.1% | [4] -29.3% | [5] -7.65% | [6] 28.9%

Nc1nc(N)c(-c2ccccc2)c(C(=O)Nc2ccc(Cl)c(Cl)c2)n1
inactive: [1] -27.9% | [2] -34.4% | [3] 4.1% | [4] 5.6% | [5] -23.1% | [6] -16.4%

O=C1C(Cl)C(c2ccccc2O)N1n1cnc2ccccc2c1=O (stereo unspecified)
inactive: [1] -29.4% | [2] 8.9% | [3] -12.5% | [4] -9.5% | [5] -7.8% | [6] -16.2%

CC(C)CNCCCC(C)Nc1ccnc2cc(Cl)ccc12 (stereo unspecified)
inactive: [1] 11.3% | [2] -1.45% | [3] -2.25% | [4] -2.95% | [5] -15% | [6] -9.65%

Cc1cncc(NS(=O)(=O)c2ccc(N)cc2)n1
inactive: [1] 0.7% | [2] 8.7% | [3] -5.45% | [4] -13.9% | [5] 10% | [6] 6.9%

O=[N+]([O-])/C(C(Cl)=C(Cl)Cl)=C(/Cl)Sc1ccccc1
active: [1] 91.8% | [2] 92.1% | [3] 85.7% | [4] 89.8% | [5] 89.1% | [6] 91.4%

CCC1SCC(C)(C)NC1=O (stereo unspecified)
inactive: [1] 4.9% | [2] 13.4% | [3] -3.85% | [4] -39.2% | [5] 28.8% | [6] 1.4%

O=c1oc(-c2ccc(Cl)cc2Cl)nc2cc(Cl)ccc12
inactive: [1] 22.9% | [2] -10.4% | [3] 43.2% | [4] 22.2% | [5] 19.6% | [6] 25.4%

COC(=O)c1ccccc1C(=O)O
inactive: [1] 17.1% | [2] 4.05% | [3] 11.6% | [4] -10.1% | [5] 3.4% | [6] 23.2%

c1ccc(OB(Oc2ccccc2)Oc2ccccc2)cc1
inactive: [1] 12.2% | [2] 6.65% | [3] -7.25% | [4] -39% | [5] 4.2% | [6] -6.7%

COC(=O)C(C)(C)N=CN(C)C
inactive: [1] -19.7% | [2] 13.1% | [3] -7.8% | [4] 15.5% | [5] -27.9% | [6] 3.55%

COC1=CC(=O)C2CC=C(C)CC2(C)C1=O (stereo unspecified)
inactive: [1] -7.9% | [2] -12.4% | [3] -16.6% | [4] 18% | [5] -0.05% | [6] -3.8%

N=C(CNC(=O)OCc1ccccc1)N1CCCC1C(=O)O (stereo unspecified)
inactive: [1] 13.6% | [2] 2.8% | [3] 0.9% | [4] -1.7% | [5] -1.8% | [6] -6.95%

COC(=O)c1nn(-c2ccccc2)c2nc3ccccc3c-2c1C(=O)OC
inactive: [1] 39.8% | [2] 17% | [3] 31% | [4] 18.5% | [5] 20.9% | [6] 36.5%

c1cc2c3c(cccc3c1)N=S=N2
inactive: [1] 25.4% | [2] -7.45% | [3] 10.1% | [4] -62.6% | [5] 20.9% | [6] 12.2%

COC1=CC(=O)[C@H]2[C@H](C)C(c3ccccc3)[C@@]2(C)C1=O (stereo partly specified)
inactive: [1] -21.5% | [2] -1.5% | [3] -16.6% | [4] 2.1% | [5] -0.05% | [6] -20.2%

O=C1OC(=Nc2ccccc2Cl)c2ccccc21
inactive: [1] -21.6% | [2] -21.5% | [3] -5.05% | [4] -9.1% | [5] 14.5% | [6] 18.3%

Nc1nc(N)c2nc(/C=C/c3ccc4c(c3)OCO4)cnc2n1
inactive: [1] -2.25% | [2] -25.4% | [3] -4.5% | [4] 2.15% | [5] -9.1% | [6] -13.8%

CN1CSCC1C(=O)O (stereo unspecified)
inactive: [1] 13% | [2] -3.25% | [3] -8.45% | [4] -39.4% | [5] -9.1% | [6] 11.8%

CC1(C)C=C(N2CCCCC2)C(=O)c2ccccc21
inactive: [1] -9.6% | [2] -2.25% | [3] -12.2% | [4] -16.4% | [5] -9.1% | [6] 5.15%
